Experimental data: the supplement of paper PMC10127200
Counter-ions that a name gives are not always drawn.

Key:
Assay in all cases: Euclidean distance of Cell Painting phenotypic profile (signed KS, 77 features) to DMSO centroid (dimensionless distance); 5 or 10 uM (library dependent); higher = stronger phenotypic change vs DMSO (phenoactivity)
Settings in all cases: 48 h
786-O = tested on: 786-O
Outline: (§1)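 Phenoactivity is defined as the Euclidean distance from a compound profile to the median vehicle profile. Each profile comprised 77 Harmony features, scored as signed Kolmogorov-Smirnov statistics versus same-plate vehicle wells, then plate-position corrected, correlation-weighted and replicate-averaged at the top dose. Five cancer lines and one healthy fibroblast line were exposed to library compounds for 48 h at 10 or 5 uM (0.1% DMSO final).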

A549 = tested on: A549
Outline: as §1

DU145 = tested on: DU145
Outline: as §1

FB = tested on: FB
Outline: as §1

HEPG2 = tested on: HEPG2
Outline: as §1

OVCAR4 = tested on: OVCAR4
Outline: as §1

Structure (SMILES) | Euclidean distance (786-O) | Euclidean distance (A549) | Euclidean distance (DU145) | Euclidean distance (FB) | Euclidean distance (HEPG2) | Euclidean distance (OVCAR4)
CC1(C)OC[C@@H](COC(=O)CCc2ccc(OC[C@@H](O)CNCCNC(=O)N3CCOCC3)cc2)O1 [Landiolol hydrochloride] | 1.18 | 0.835 | 1.25 | 1.04 | 0.692 | 1.25
CC1(C)[C@@H](O[C@H]2O[C@H](C(=O)O)[C@@H](O)[C@H](O)[C@H]2O[C@@H]2O[C@H](C(=O)O)[C@@H](O)[C@H](O)[C@H]2O)CC[C@]2(C)[C@H]3C(=O)C=C4[C@@H]5C[C@@](C)(C(=O)O)CC[C@]5(C)CC[C@@]4(C)[C@]3(C)CC[C@@H]12 [Diammonium Glycyrrhizinate] | 1.05 | 1.68 | 1.1 | 0.929 | 0.457 | 1.73
O=C(O)Cc1ccccc1Nc1c(Cl)cccc1Cl [Diclofenac Potassium] | 1.38 | 0.427 | 0.963 | 1.35 | 1.1 | 0.893
Oc1ccc(C2CNCCc3c2cc(O)c(O)c3Cl)cc1 (stereo not drawn) [Fenoldopam mesylate] | 1.43 | 1.07 | 0.768 | 0.976 | 1.19 | 0.867
C[C@@]1(C(=O)Nc2ccc(F)nc2)CCCN1c1nc(Nc2cc(C3CC3)n[nH]2)c2cccn2n1 | 2.52 | 3.2 | 3.3 | 3.23 | 2.63 | 3.61
CC(=O)O[C@@]12CO[C@@H]1C[C@H](O)[C@@]1(C)C(=O)[C@H](O)C3=C(C)[C@@H](OC(=O)[C@H](O)[C@@H](NC(=O)OC(C)(C)C)c4ccccc4)C[C@@](O)([C@@H](OC(=O)c4ccccc4)[C@H]21)C3(C)C [Docetaxel] | 3.54 | 2.71 | 3.65 | 2.64 | 2.16 | 2.64
CN1CCC(=C2c3ccccc3CCc3cccnc32)CC1 [Azatadine dimaleate] | 1.51 | 1.59 | 0.544 | 1.05 | 0.437 | 1.44
CCN(CC)CC(=O)Oc1ccc(NC(C)=O)cc1 [Propacetamol hydrochloride] | 1.3 | 0.77 | 1.22 | 0.897 | 1.14 | 1.47
COc1cc(OC)cc(N(CCNC(C)C)c2ccc3ncc(-c4cnn(C)c4)nc3c2)c1 | 3.65 | 3.46 | 2.34 | 4.29 | 3.36 | 3.1
C=CC(=O)Nc1cccc(Oc2nc(Nc3ccc(N4CCN(C)CC4)cc3OC)ncc2Cl)c1 | 1.32 | 1.34 | 1.43 | 0.99 | 1.05 | 1.98
CO[C@@H]1[C@H](OC(=O)/C=C/C=C/C=C/C=C/C(=O)O)CC[C@]2(CO2)[C@H]1[C@@]1(C)O[C@@H]1CC=C(C)C [Fumagillin] | 2.75 | 2.91 | 4.57 | 2.95 | 1.89 | 3.29
O=C(O)c1cc(/N=N/c2ccc(S(=O)(=O)Nc3ccccn3)cc2)ccc1O [Sulfasalazine] | 1.02 | 0.839 | 0.638 | 1.14 | 0.963 | 0.897
CNCC[C@H](Oc1cccc2ccccc12)c1cccs1 [Duloxetine HCl] | 1.15 | 1.43 | 1.55 | 1.48 | 2.34 | 1.46
CC(=O)Nc1ccc(C(=O)Nc2ccccc2N)cc1 [CI994 (Tacedinaline)] | 1.29 | 1.67 | 1.56 | 2.76 | 1.83 | 1.94
CNC1(C)C2CCC(C2)C1(C)C (stereo not drawn) [Mecamylamine Hydrochloride] | 1.04 | 0.418 | 0.617 | 1.01 | 0.384 | 1.18
Cc1cc(-c2ccccc2)nnc1NCCN1CCOCC1 [Minaprine dihydrochloride] | 0.893 | 1.02 | 0.918 | 1.32 | 0.555 | 1.06
N=C(N)NCCC[C@H](N)C(=O)O [L-arginine] | 1.03 | 0.798 | 1.21 | 0.843 | 0.876 | 0.97
COc1ccc(CN(CCN(C)C)c2ncccn2)cc1 [Thonzylamine] | 1.16 | 1.66 | 1.32 | 1.44 | 0.672 | 1.89
COc1cc(Nc2ncc(F)c(Nc3ccc4c(n3)N(COP(=O)(O)O)C(=O)C(C)(C)O4)n2)cc(OC)c1OC [Fostamatinib (R788)] | 2.67 | 4.8 | 3.08 | 3.33 | 2.44 | 3.7
Cc1cc(N2CCN([C@@H]3CN[C@H](C(=O)N4CCSC4)C3)CC2)n(-c2ccccc2)n1 [Teneligliptin hydrobromide] | 1.1 | 1.09 | 2.06 | 1.2 | 1.21 | 1.33
CN(C)CCOC(C)(c1ccccc1)c1ccccn1 (stereo not drawn) [Doxylamine Succinate] | 1.09 | 0.709 | 1.18 | 1.42 | 0.475 | 1.14
CC(C)CN(C[C@@H](O)[C@H](Cc1ccccc1)NC(=O)O[C@H]1CO[C@H]2OCC[C@H]21)S(=O)(=O)c1ccc(N)cc1 [Darunavir Ethanolate] | 0.575 | 0.867 | 1.31 | 0.84 | 0.355 | 0.797

Structure (SMILES) | Euclidean distance (786-O) | Euclidean distance (A549) | Euclidean distance (DU145) | Euclidean distance (FB) | Euclidean distance (HEPG2) | Euclidean distance (OVCAR4)
O=C1NC(=O)C(c2ccccc2)(c2ccccc2)N1 [Phenytoin] | 0.857 | 0.495 | 1 | 1.34 | 0.945 | 0.752
CCCC(C(=O)OCCN(CC)CC)(c1ccccc1)c1ccccc1 [Proadifen HCl] | 1.14 | 1.1 | 2.58 | 1.59 | 1.89 | 1.13
CC(C)OC(=O)C(C)(C)Oc1ccc(C(=O)c2ccc(Cl)cc2)cc1 [Fenofibrate] | 1.18 | 0.803 | 0.9 | 1.1 | 1.75 | 1.73
Cc1nc(Nc2ncc(C(=O)Nc3c(C)cccc3Cl)s2)cc(N2CCN(CCO)CC2)n1 [Dasatinib] | 3.15 | 3.53 | 4.42 | 3.41 | 2.2 | 3.92
CN[C@H](CC(C)C)C(=O)N[C@H]1C(=O)N[C@@H](CC(N)=O)C(=O)N[C@H]2C(=O)N[C@H]3C(=O)N[C@H](C(=O)N[C@H](C(=O)O)c4cc(O)cc(O)c4-c4cc3ccc4O)[C@H](O)c3ccc(c(Cl)c3)Oc3cc2cc(c3O[C@@H]2O[C@H](CO)[C@@H](O)[C@H](O)[C@H]2O[C@H]2C[C@](C)(N)[C@H](O)[C@H](C)O2)Oc2ccc(cc2Cl)[C@H]1O [Vancomycin HCl] | 0.545 | 0.761 | 0.862 | 0.465 | 0.611 | 0.795
CC(C(O)c1ccc(O)cc1)N1CCC(Cc2ccccc2)CC1 (stereo not drawn) [Ifenprodil Tartrate] | 0.976 | 0.88 | 0.955 | 1.22 | 0.958 | 0.965
NC(=O)N/N=C/c1ccc([N+](=O)[O-])o1 [Nitrofural] | 1.31 | 0.907 | 1.62 | 1 | 0.466 | 1.22
COc1ccc(C[C@H](N)C(=O)N[C@H]2[C@@H](O)[C@H](n3cnc4c(N(C)C)ncnc43)O[C@@H]2CO)cc1 [Puromycin 2HCl] | 6.42 | 3.8 | 4.87 | 6.23 | 4.76 | 6
Cc1ccc2c(c1)C(=O)C1(O)CCN(c3ccccc3)C1=N2 (single isomer, unassigned; (-)) [(-)-Blebbistatin] | 1.29 | 1.46 | 1.36 | 1.03 | 1.13 | 1.46
CCN(CC)Cc1cc(Nc2ccnc3cc(Cl)ccc23)ccc1O [Amodiaquine hydrochloride] | 2.94 | 2.7 | 1.67 | 3.45 | 2.69 | 2.51
Cc1ccc(NCCCc2ccccc2)c(N)c1 | 0.637 | 0.572 | 0.826 | 0.816 | 0.57 | 0.53
CC(C)(C(=O)c1cccnc1)c1cccnc1 [Metyrapone] | 1.56 | 1.55 | 0.902 | 1.36 | 0.932 | 1.85
C1CCN2C[C@@H]3C[C@@H](CN4CCCC[C@@H]34)[C@H]2C1 [(-)-Sparteine Sulfate] | 0.93 | 0.957 | 0.846 | 1.03 | 0.474 | 1.04
N[C@@]1(C(=O)O)CS(=O)(=O)[C@H]2[C@H](C(=O)O)[C@H]21 | 0.494 | 1.32 | 0.671 | 0.749 | 0.743 | 0.75
CN(C)CCOc1ccc(/C(=C(/CCCl)c2ccccc2)c2ccccc2)cc1 [Toremifene Citrate] | 1.72 | 1.56 | 1.81 | 1.97 | 2.79 | 2.17
CCCCNc1ccc(C(=O)OCCOCCOCCOCCOCCOCCOCCOCCOCCOC)cc1 [Benzonatate] | 1.17 | 1.09 | 0.781 | 1.36 | 0.687 | 1.37
Nc1ccn(C[C@@H](CO)OCP(=O)(O)O)c(=O)n1 [Cidofovir] | 1.22 | 1.39 | 1.14 | 0.855 | 0.834 | 1.26
CC(=O)NO [Acetohydroxamic acid] | 1.37 | 1.28 | 0.954 | 1.17 | 0.648 | 0.776
C[C@H]1O[C@H](O[C@H]2[C@H](O)[C@@H](O)[C@@H](O[C@H]3[C@H](O)[C@@H](O)C(O)O[C@@H]3CO)O[C@@H]2CO)[C@H](O)[C@@H](O)[C@@H]1N[C@H]1C=C(CO)[C@@H](O)[C@H](O)[C@H]1O (stereo partly drawn) [Acarbose] | 1.5 | 1.91 | 1.47 | 1.59 | 0.847 | 1.46
COC(=O)C1=C(C)NC(C)=C(C(=O)OCCN(C)Cc2ccccc2)C1c1cccc([N+](=O)[O-])c1 (stereo not drawn) [Nicardipine HCl] | 1.27 | 1.28 | 0.897 | 0.903 | 1.24 | 1.31
Cc1ccc(-c2nc(N)nc3c2nnn3Cc2cccc(CO[C@H]3CCOC3)n2)o1 | 0.843 | 0.446 | 0.81 | 1.32 | 0.731 | 0.627
